The record followed here is PubChem BioAssay.

Active and inactive are the calls of the source. The rule behind the calls is not given here.

The assay relates to Aerobactin synthetase IucA (Klebsiella pneumoniae hvKP1). In words: Biochemical IucA enzyme inhibition primary screen of the Spectrum library (AID 1346200).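 Note: 100% = wells without compound and 0% = wells lacking enzyme.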 The following applies: malachite green pyrophosphate, A620, at 8 µM, active compounds read low.
For the compound `CC[C@H](C)C(=O)O[C@H]1CCC=C2C=C[C@H](C)C(CCC3C[C@@H](O)CC(=O)O3)[C@H]21` (stereo not given in full), the activity remaining was 102% (inactive).

Consider `O=C(O)c1cc(O)c2c(c1)[C@@H]([C@H]1c3cc(C(=O)O)cc(O)c3C(=O)c3c(O[C@H]4O[C@H](CO)[C@@H](O)[C@H](O)[C@H]4O)cccc31)c1cccc(O[C@H]3O[C@H](CO)[C@@H](O)[C@H](O)[C@H]3O)c1C2=O`, for which the activity remaining was 98.9% (inactive).

As to `CN(N=O)C(=O)N[C@@H]1[C@@H](O)[C@H](O)[C@@H](CO)O[C@@H]1O`, the activity remaining is 112% (inactive).

As to `Cc1cc(=O)n(-c2ccccc2)n1C`, the activity remaining is 110% (inactive). As to `CC1(C)CC[C@]2(C(=O)O)CC[C@]3(C)C(=CCC4[C@@]5(C)CC[C@@H](O)C(C)(C)C5CC[C@]43C)C2C1` (stereo not given in full), the activity remaining is 118% (inactive).
